Structures are written as SMILES. Inconclusive results are not listed. Active and inactive are the calls of the source. Rule for the calls: active = hit-call score of the fitted dose curve at least 0.9, where 1 is the maximum; inconclusive = response in the unintended direction; inactive = score below 0.9.

human Lymphocyte-cell Factor Kinase (Lck), LCK (gene 3932), sequence (P06239 whole entry, looked up): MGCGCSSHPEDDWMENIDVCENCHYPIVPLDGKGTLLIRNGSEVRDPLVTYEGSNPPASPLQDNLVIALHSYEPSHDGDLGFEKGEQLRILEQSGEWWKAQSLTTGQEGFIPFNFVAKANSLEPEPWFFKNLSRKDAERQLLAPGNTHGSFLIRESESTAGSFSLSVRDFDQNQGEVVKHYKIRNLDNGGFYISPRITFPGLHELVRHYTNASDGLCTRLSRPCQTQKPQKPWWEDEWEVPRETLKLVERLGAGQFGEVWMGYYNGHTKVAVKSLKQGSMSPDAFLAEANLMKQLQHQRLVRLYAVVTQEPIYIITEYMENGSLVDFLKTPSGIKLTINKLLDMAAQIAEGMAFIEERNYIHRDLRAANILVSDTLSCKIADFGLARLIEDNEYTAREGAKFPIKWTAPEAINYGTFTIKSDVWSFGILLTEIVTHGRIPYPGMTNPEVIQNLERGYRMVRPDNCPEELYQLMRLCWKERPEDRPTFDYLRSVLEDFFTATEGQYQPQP

The target of the assay is human Lymphocyte-cell Factor Kinase (Lck), LCK (gene 3932) (UniProt P06239). The assay can be described thus: NVS_ENZ_hLck: NovaScreen (NVS) Enzymatic Assay for human Lymphocyte-cell Factor Kinase (Lck). As for the experimental part:
NVS_ENZ_hLck is a biochemical, single-readout assay that uses extracted gene-proteins in a cell-free assay. Measurements were taken 1 hour after chemical dosing in a 384-well plate.NVS_ENZ_hLck is one of one assay component(s) measured or calculated from the NVS_ENZ_hLck assay. It is designed to make measurements of enzyme activity, a form of enzyme reporter, as detected with fluorescence intensity signals by Fluorescence and electrophoretic mobility shift technology.Data from the assay component NVS_ENZ_hLck was analyzed into 1 assay endpoint. This assay endpoint, NVS_ENZ_hLck, was analyzed in the positive analysis fitting direction relative to DMSO as the negative control and baseline of activity. Using a type of enzyme reporter, loss-of-signal activity can be used to understand changes in the enzymatic activity as they relate to the gene LCK. Furthermore, this assay endpoint can be referred to as a primary readout, because this assay has produced […] where this one serves a enzymatic activity function. To generalize the intended target to other relatable targets, this assay endpoint is annotated to the kinase intended target family, where the subfamily is non-receptor tyrosine kinase.
Binding assays used specific radioligands (tritiated, iodinated) with non-radioactive competitive displacement ligands in agonist or antagonist protocols (as indicated) and various reference compounds and inhibitors to titrate specific binding to receptors and transporters. Most enzyme assays (CYPs, kinases, phosphatases, proteases, HDACs) used recombinant protein and specific substrates (fluorescence mostly, some colorimetric and radioactive) and inhibitors, followed by a biochemical separation of substrate and product. All assays for the biochemical HTS were initially run in duplicate at a single concentration (10 uM for CYP450 assays and 25 uM for all others). Assay-chemical combinations meeting a pre-defined threshold (e.g., 30% inhibition and other criteria defined below) were then run in singleton concentration-response format with maximum concentration of 20 uM for CYPs and 50 uM for all others. Each assay was run with positive and negative controls, and concurrent controls on every plate. The follow-up (secondary) screen tested active chemical-pairs in concentration series, as well as a few additional assays not tested in the primary screen, some selected negative inactives, and several cases re-run in the concentration series for confirmatory purposes.
Consider `Cc1cnc(C2=NC(C)(C(C)C)C(=O)N2)c(C(=O)O)c1` (stereo not drawn), for which the molecule was called inactive. With `S=C1NCCN1`, the molecule was called inactive. `O=C(Nc1ccccc1)Nc1cnns1`: the outcome was inactive. Same read-out and setting: the same measure for `O=C(O)C(F)(F)C(F)(F)C(F)(F)C(F)(F)C(F)(F)C(F)(F)C(F)(F)F`: “inactive”. Turning to `O=S(=O)(O)C(F)(F)C(F)(F)C(F)(F)C(F)(F)C(F)(F)C(F)(F)C(F)(F)C(F)(F)F`, the AC50 was 43.9 µM (active). With `CC[C@H](C)[C@H]1O[C@]2(C=C[C@@H]1C)C[C@@H]1C[C@@H](C/C=C(\C)[C@@H](O[C@H]3C[C@H](OC)[C@@H](O[C@H]4C[C@H](OC)[C@@H](NC)[C@H](C)O4)[C@H](C)O3)[C@@H](C)/C=C/C=C3\CO[C@@H]4[C@H](O)C(C)=C[C@@H](C(=O)O1)[C@]34O)O2`, the AC50 is 36 µM (active).

For `CNC(=S)S`, the molecule was classed as inactive. `C=CCC1=C(C)[C@@H](OC(=O)[C@@H]2[C@@H](C=C(C)C)C2(C)C)CC1=O`: the result was inactive.

The record behind these values is PubChem BioAssay AID2283170 (EPA ToxCast).
